# From PubChem
# sPLA2-III inh: Blocks human group III sPLA2 activity; QFRET BODIPY PC-A2 liposome hydrolysis, fluorescence; inhibition, % at 12.2 µM; 370,000 compounds, 0.56% hits;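 active = inhibition above mean plus 3 SD of compounds lying within the high and low control bounds, cut at about 19% in these data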;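 also: 0% = median of test compound wells and 100% = no enzyme DMSO wells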
# KLK7 zymogen act: proKLK7 (human) activation, primary screen. purified proKLK7, EDANS-DABCYL substrate fluorescence; 100% is mature enzyme control, 0% vehicle. activation, % at 7 µM. 370,000 compounds, 0.9% hits. P49862;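 active = activation above the mean of all tested compounds plus 3 SD, computed per campaign excluding outliers beyond control limits, cut at about 13% in these data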
# ADAM17 inh: ADAM17 inhibition, QFRET primary screen | 370,000 compounds, 0.83% hits | P78536 | inhibition, % at 6.95 µM | recombinant ADAM17, EDANS/DABCYL FRET peptide cleavage;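 active = inhibition above the mean of compounds lying between control limits plus 3 SD, set per campaign, cut at about 8.5% in these data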;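 also: 0% = DMSO-only wells as the low control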
# PLC-gamma1 inh: inhibitors of human phospholipase C gamma1; P19174; purified PLC-gamma1, fluorogenic substrate, fluorescence; inhibition, % at 12.2 µM; 370,000 compounds, 0.84% hits; in the data active = inhibition above about 9.5%
# ADAM10 inh: inhibits human ADAM10; recombinant ADAM10, EDANS/DABCYL FRET peptide cleavage, 3 h; inhibition, % at 7 µM; 370,000 compounds, 0.62% hits;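 active = inhibition above a per-campaign cutoff equal to the mean of compounds falling between control-based bounds plus 3 SD, cut at about 20% in these data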;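 also: 0% = DMSO wells while the 100% control is not disclosed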
# PLCb3 inh: inhibitors of human phospholipase C beta3 | Q01970 | Purified PLC-beta3, fluorogenic substrate, fluorescence | inhibition, % at 12.2 µM | 370,000 compounds, 0.18% hits; in the data active = inhibition above about 11%;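 also: 0% = median of compound wells on plate and 100% = full blocker control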
# ADAM10 confirm: human ADAM10 inhibition, confirmation; shares compounds with ADAM10 inh; ADAM10 QFRET peptide cleavage, EDANS fluorescence; inhibition, % at 6.95 µM; 2,100 compounds, 1% hits; AID 743208;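 active = inhibition above about 20% chosen separately for each screening run, limit read from the data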;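 also: 0% = DMSO wells and 100% = marimastat wells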
# ADAM17 ctr: ADAM17 inhibition, counter-screen for ADAM10 exosite hits; shares compounds with ADAM10 inh; ADAM17 QFRET peptide cleavage, EDANS fluorescence; inhibition, % at 6.95 µM; 2,100 compounds, 0.5% hits;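 active = mean triplicate inhibition above the solvent-only control wells' mean plus 3 SD, cut at about 12% in these data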;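 also: 0% = DMSO wells and 100% = marimastat wells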
# ADAM10 counter: counter-screen for ADAM17 exosite inhibitors: inhibitors of human ADAM10. shares compounds with ADAM17 inh. recombinant ADAM10, EDANS/DABCYL FRET peptide cleavage, 3 h. inhibition, % at 6.95 µM. 2,900 compounds, 47% hits;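 active = mean inhibition over the triplicate runs exceeds the activity threshold set in the earlier primary screen, cut at about 20% in these data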;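 also: 0% = DMSO wells and 100% = marimastat wells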
# ADAM17 confirm: confirmation of inhibitors of human ADAM17; shares compounds with ADAM17 inh; recombinant ADAM17, EDANS/DABCYL QFRET peptide cleavage; inhibition, % at 6.95 µM; 2,900 compounds, 65% hits;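 active = mean inhibition across replicates above the hit cutoff set in the primary screen, cut at about 8.5% in these data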;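 also: 0% = DMSO wells and 100% = marimastat wells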
# An asterisk follows results filed as active; / = no result shown. Hits are enriched below; roughly 3.4% of the tested compounds scored in any of these assays.
SMILES,sPLA2-III inh,KLK7 zymogen act,ADAM17 inh,PLC-gamma1 inh,ADAM10 inh,PLCb3 inh,ADAM10 confirm,ADAM17 ctr,ADAM10 counter,ADAM17 confirm
COc1ccc(C(=O)N[C@H](C(=O)NCCCSc2ccccc2)C(C)C)cc1,-16.3,0.6,0.0,0.2,-5.3,1.0,/,/,/,/
COC(CN(C)S(=O)(=O)c1cc2c3c(c1)CCC(=O)N3CCC2)OC,2.2,0.0,-0.3,3.2,-3.7,-4.5,/,/,/,/
CCCCn1cnc2c(=O)[nH]ccc21,0.3,-1.2,5.6,3.0,5.8,6.2,/,/,/,/
CS/C(=C\[N+](=O)[O-])Nc1ccccc1,0.3,0.1,0.7,2.2,-6.0,0.8,/,/,/,/
C=CCNC(=O)c1c(CSc2ccccc2)noc1C(=O)NCc1ccccc1,-11.0,0.5,4.1,-3.9,18.8,-0.9,/,/,/,/
CN(C)c1ccc(NS(=O)(=O)c2ccc(Cl)cc2)cc1,17.3,0.7,13.0*,8.4,33.8*,5.5,5.3,1.2,8.0,3.1
O=[N+]([O-])c1cccnc1N1CCC(c2cc(-c3ccc(Cl)cc3Cl)n[nH]2)CC1,-22.1,0.3,11.3*,1.4,30.0*,5.4,7.5,2.1,31.0*,16.7*
COC(=O)C(Nc1ccccc1Cl)(c1cc(C)c(O)c(C)c1)C(F)(F)F (stereo unspecified),-30.4,0.1,12.6*,-4.0,29.8*,-0.2,8.8,3.6,41.2*,20.2*
O=C(NCCc1ccccc1)C1CCC(=O)N(Cc2cccc(C(F)(F)F)c2)C1 (stereo unspecified),2.7,0.0,-2.9,5.3,-13.2,-7.0,/,/,/,/
Cc1cccn2c(=O)c3cc(C(=O)NC4CCCCC4)c(=N)n(CCN4CCOCC4)c3nc12,-0.3,8.4,-139.2,-56.1,-382.8,-87.6,/,/,/,/
COc1ccccc1-n1c(SCC(=O)Nc2ccc(Br)cc2)nc(O)cc1=O,-5.7,-0.4,8.7*,-36.8,27.7*,-3.7,-1.0,0.1,2.0,7.0
CCCN(CC(=O)Nc1cccc(S(N)(=O)=O)c1)CC(=O)Nc1ccc(F)c(F)c1F,-9.0,-0.3,1.0,3.3,-6.6,-4.4,/,/,/,/
C[C@H](NC(=O)c1nc[nH]c1C(=O)N[C@@H](Cc1ccccc1)C(=O)OCc1ccccc1)c1ccccc1,-3.9,0.2,8.5,3.6,15.6,3.0,/,/,/,/
Cc1cccc(NC(=O)c2nc[nH]c2C(=O)N(C)Cc2ccccc2)c1,-23.7,0.1,9.4*,6.6,21.4*,4.7,1.8,-0.1,10.3,7.2
O=C(NCCCc1ccccc1)[C@H](Cc1c[nH]c2ccccc12)NC1(C(=O)NCCc2c[nH]c3ccccc23)CCC1,-67.0,/,15.8*,5.7,31.4*,0.4,9.8,3.3,30.5*,14.3*
CC(=O)N(c1ccc2oc(=O)sc2c1)S(=O)(=O)c1cccs1,-10.7,-0.6,1.7,-1.0,13.9,1.5,/,/,/,/
O=[N+]([O-])c1cccnc1N1CCC(c2cc(-c3cccc(C(F)(F)F)c3)n[nH]2)CC1,-18.2,0.5,10.5*,1.1,20.2*,2.0,14.8,3.3,47.8*,19.4*
Cc1cccc(C(=O)NC2CC3CCCC(C2)N3Cc2ccccc2)c1 (stereo unspecified),4.4,-0.1,3.2,5.2,-3.0,1.3,/,/,/,/
COc1ccc(C)cc1NC(=O)C(Sc1nnc(-c2ccncc2)n1-c1ccc(Cl)cc1)c1ccccc1 (stereo unspecified),-26.3,0.4,11.3*,7.3,24.9*,-1.2,3.2,2.1,30.5*,21.7*
COc1cccc(-c2c(C(=O)N/N=C/c3ccc(C)s3)nnn2-c2nonc2N)c1,-16.6,1.6,-5.1,-10.5,8.2,-14.4,/,/,/,/
Cc1ccc(C)c(N2CCN(S(=O)(=O)c3ccc4c(c3)NC(=O)CS4)CC2)c1,-7.3,-0.1,11.8*,-3.2,20.4*,-8.7,7.7,2.2,34.2*,18.0*
O=C(Nc1ccccc1)OC1CCC2CC1CCC2OC(=O)Nc1ccccc1 (stereo unspecified),-7.5,-0.2,11.5*,-1.0,23.6*,4.0,9.0,3.3,38.4*,18.4*
N=c1c(S(=O)(=O)c2ccc(Cl)cc2)cc2c(=O)n3ccccc3nc2n1C1CCCCC1,8.9,-0.1,-4.6,1.3,-18.3,-9.2,/,/,/,/
CCCC(C)(C)C(=O)N1CCC1(C)C(=O)Nc1ccc(OC)c(OC)c1 (stereo unspecified),0.1,0.0,1.0,1.9,-7.2,5.9,/,/,/,/
CCO[C@H]1OC(C(=O)N2CCN(Cc3ccc4c(c3)OCO4)CC2)=C[C@@H](c2ccc(Br)cc2)[C@@H]1CCCO,-37.5,-0.4,9.2*,6.9,24.5*,-4.5,0.5,0.4,12.5,6.8
O=S(=O)(c1ccc(C(F)(F)F)cc1)N1CCCc2nc(-c3ccc(F)cc3)ccc21,-0.2,0.5,-4.4,-4.7,-10.5,-6.6,/,/,/,/
Cc1ccc(-c2csc3nc(-c4ccncc4)[nH]c(=O)c23)cc1,0.9,0.4,-7.4,-85.4,-20.3,-142.5,/,/,/,/
Cc1cccc(C)c1OCC(O)Cn1c2ccccc2c2ccccc21 (stereo unspecified),-21.4,0.1,12.2*,-1.7,20.4*,-1.4,17.1,5.0,20.6*,12.7*
Cc1ccc(C)c(OCC(=O)N(C)CC(=O)Nc2ccc(Cl)c(C(F)(F)F)c2)c1,-17.4,0.3,8.8*,6.2,22.9*,-1.6,3.9,0.5,31.1*,17.3*
CC(C)(N[C@@H](Cc1c[nH]c2ccccc12)C(=O)NCC(c1ccccc1)c1ccccc1)C(=O)NC1CCCCC1,-97.4,/,9.9*,2.1,21.1*,1.8,7.9,2.8,39.8*,18.6*
